Measurements reported in PubChem BioAssay (NCI).
About 83,000 compounds went through this panel and 20% of them were active in at least one assay; those are over-represented in the sample as a whole.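 Growth was measured after 48 h exposure to one concentration of compound in 96-well plates. Values under 10 count as active.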 Calls of active or inactive are those of the source.

Columns and labels:
Test in all cases: NCI-60 one-dose screen, 48 h (100 = growth as untreated, 0 = no growth, -100 = all killed)
Conditions in all cases: 10 µM unless noted
[1] = test system: HCT-15 colon
[2] = test system: HT29 colon
[3] = test system: SNB-75 CNS
[4] = test system: SNB-19 CNS
[5] = test system: U251 CNS
[6] = test system: PC-3 prostate
[7] = test system: SK-MEL-5 melanoma
[8] = test system: UACC-62 melanoma
[9] = test system: LOX IMVI melanoma
[10] = test system: SK-MEL-28 melanoma
[11] = test system: SK-MEL-2 melanoma
[12] = test system: EKVX NSCLC
[13] = test system: SN12C renal
[14] = test system: UO-31 renal
[15] = test system: TK-10 renal
[16] = test system: ACHN renal
[17] = test system: CAKI-1 renal
[18] = test system: CCRF-CEM leukemia
[19] = test system: MOLT-4 leukemia

Measured: growth

CC(=O)[C@@H]1CC[C@]2(C(N)=O)CC[C@]3(C)[C@H](CC[C@@H]4[C@@]5(C)CCC(=O)C(C)(C)[C@@H]5CC[C@]43C)[C@@H]12
inactive: [1] 103% | [2] 95.9% | [3] 89% | [4] 102% | [5] 103% | [6] 78.5% | [7] 101% | [8] 84.5% | [9] 99.2% | [10] 100% | [11] 100% | [12] 90.1% | [13] 102% | [14] 98.7% | [15] 107% | [16] 97.1% | [17] 89.6% | [18] 99% | [19] 92.5%

CS(=O)(=O)OCCN(CCOS(C)(=O)=O)c1ccc(/C=N/Nc2ccc([N+](=O)[O-])cc2[N+](=O)[O-])cc1
inactive: [1] 100% | [2] 85.9% | [3] 77.2% | [4] 82.7% | [5] 76% | [6] 67.3% | [7] 89.2% | [8] 78% | [9] 63.5% | [10] 95.7% | [11] 118% | [12] 81.7% | [13] 77.6% | [14] 88.9% | [15] 112% | [16] 84.6% | [17] 70.4% | [18] 55.5% | [19] 88.4%

CC(=O)N1c2ccccc2NC2=C(C(=O)N(C)C2(C)C)C1C (centres undefined)
inactive: [1] 93.8% | [2] 25.2% | [4] 39.9% | [5] 18.1% | [6] 36.4% | [7] 27.5% | [8] 32.3% | [9] 37.5% | [10] 56% | [12] 61.5% | [13] 40.7% | [14] 82% | [15] 87.1% | [16] 97% | [17] 71.9% | [18] 20.7% | [19] 33.3%
active: [3] -3.29% | [11] 8.92%

Cc1ccc(C(=O)Nc2ccccc2C(=O)N/N=C(\c2ccccc2)c2ccccn2)cc1
inactive: [1] 29.1% | [2] 24.9% | [3] 22.1% | [4] 26.2% | [5] 22.6% | [6] 33.1% | [10] 32.4% | [11] 41.4% | [12] 13.1% | [13] 28.9% | [15] 47.2% | [16] 15.1% | [17] 10.5% | [19] 15.8%
active: [7] -4.18% | [8] 5.33% | [9] 5.79% | [14] 3.57% | [18] 8.79%

N#Cc1cc(-c2nc3ccccc3s2)c(=O)n(NS(=O)(=O)c2ccc(Cl)cc2)c1N
inactive: [1] 103% | [2] 109% | [3] 63.1% | [4] 102% | [5] 102% | [6] 98.5% | [7] 99.5% | [8] 88.2% | [9] 97% | [10] 111% | [11] 102% | [12] 100% | [13] 97.8% | [14] 70.4% | [15] 139% | [16] 95.5% | [17] 80.5% | [18] 107% | [19] 107%

COc1cccc(NC(=O)c2cccc(-c3cc(=O)c4c(OC)c(OC)c(OC)cc4o3)c2)c1
inactive: [1] 54.7% | [2] 50.8% | [3] 89.8% | [4] 82.5% | [5] 62.1% | [6] 57.1% | [7] 63.9% | [8] 62.1% | [9] 49.9% | [10] 73.4% | [11] 75.7% | [12] 81.3% | [13] 62.3% | [14] 31.6% | [15] 78.8% | [16] 62.5% | [17] 74.7% | [18] 40.5% | [19] 48.5%

CS(=O)(=O)c1ccc(-c2cc(-c3nnc(SCC(=O)Nc4ccc(C(=O)/C=C/c5ccc(Cl)cc5)cc4)n3-c3ccccc3)c3ccccc3n2)cc1
inactive: [1] 96.4% | [2] 106% | [3] 72.3% | [4] 85.2% | [5] 90.9% | [6] 89.1% | [7] 95.7% | [8] 80.2% | [9] 92.2% | [10] 103% | [11] 107% | [12] 94% | [13] 91.3% | [14] 72.5% | [15] 99.3% | [16] 97.6% | [17] 86.2% | [18] 99.6% | [19] 90.5%

Cc1nc2sc(C(=O)Nc3ccccc3)c(N)c2cc1C(=O)c1ccc(C(F)(F)F)cc1
inactive: [1] 103% | [2] 103% | [3] 17.4% | [4] 96.3% | [5] 102% | [6] 102% | [7] 98.1% | [8] 95.3% | [9] 96.9% | [10] 99.7% | [11] 101% | [12] 79.3% | [13] 99.6% | [14] 90.7% | [15] 104% | [16] 80% | [17] 83.6% | [18] 102% | [19] 108%

Nc1c(C(=O)Nc2cccc3ccncc23)sc2nc3c(cc12)C(=O)CCC3
inactive: [1] 35.1% | [2] 18.2% | [4] 32.9% | [5] 48.3% | [6] 52.9% | [8] 28.9% | [9] 46.2% | [10] 55.8% | [11] 25.1% | [12] 62.1% | [13] 54.5% | [14] 57.7% | [15] 68.2% | [16] 51.2% | [17] 37.7% | [18] 21.5% | [19] 85.2%
active: [3] 9.48% | [7] 3.47%

O=C(CSc1nc2sc3c(c2c(=O)n1Cc1ccccc1)CCCC3)N1CCN(c2ccccc2)CC1
inactive: [1] 94.8% | [2] 90.2% | [3] 79.4% | [4] 110% | [5] 90.8% | [6] 83.2% | [7] 98.5% | [8] 96% | [9] 97% | [10] 106% | [11] 106% | [12] 99.6% | [13] 110% | [14] 76.8% | [15] 104% | [16] 104% | [17] 92.9% | [18] 97.7% | [19] 92.8%

COc1ccc(/C(C)=N/NC(=O)CSc2nc3ccccc3c(=O)n2Cc2ccc(S(N)(=O)=O)cc2)c(OC)c1
inactive: [1] 96.2% | [2] 111% | [3] 82.9% | [4] 95.5% | [5] 103% | [6] 97.1% | [7] 98% | [8] 96.9% | [9] 94.2% | [10] 110% | [11] 115% | [12] 89.9% | [13] 100% | [14] 80% | [15] 108% | [16] 105% | [17] 89.9% | [18] 104% | [19] 97.9%

Fc1cc(C2=NNC(c3ccc[nH]3)C2)ccc1-n1ccc(C(F)(F)F)n1 (centres undefined)
inactive: [1] 94.1% | [2] 92.9% | [3] 87.7% | [4] 91.2% | [5] 77.6% | [6] 72.3% | [7] 98% | [8] 81.3% | [9] 94.2% | [10] 104% | [11] 102% | [12] 84.7% | [13] 85.6% | [14] 52.1% | [15] 117% | [16] 91% | [17] 66.5% | [18] 68.3% | [19] 77.5%

CC[C@H](CC[C@@H](C)[C@H]1CC[C@H]2[C@@H]3CC=C4C[C@@H](OCCc5nn[nH]n5)CC[C@]4(C)[C@H]3CC[C@]12C)C(C)C
inactive: [1] 102% | [2] 94.8% | [3] 107% | [4] 110% | [5] 105% | [6] 112% | [7] 111% | [8] 118% | [9] 99.9% | [10] 110% | [11] 111% | [12] 102% | [13] 108% | [14] 99.5% | [15] 101% | [16] 105% | [17] 105% | [18] 103% | [19] 100%

S=c1[nH]cccc1-c1nnc2n1Nc1nc3ccccc3cc1CS2
inactive: [1] 108% | [2] 106% | [3] 82.8% | [4] 94.8% | [5] 103% | [6] 107% | [7] 97.4% | [8] 91.2% | [9] 98.6% | [10] 111% | [11] 104% | [12] 97.1% | [13] 98.8% | [14] 70.2% | [15] 105% | [16] 93.3% | [17] 82.8% | [18] 105% | [19] 104%

C#CC(=O)Nc1cccc(Nc2nc3c(c(NCc4ccccc4)n2)CCCC3)c1
active: [1] -64.8% | [2] -29.1% | [3] -29.3% | [4] -79.4% | [5] -86.8% | [6] -66.2% | [7] -89.2% | [8] -77.9% | [9] -87.2% | [10] -84.6% | [11] -69.1% | [12] -62.3% | [13] -30.7% | [14] -91.6% | [15] -97.2% | [16] -93.5% | [17] -85.4% | [18] -8.54% | [19] -24.9%

C#CCNC(=O)[C@H](Cc1ccccc1)NC(=O)[C@]12CC[C@@H](C(=C)C)[C@@H]1[C@H]1CC[C@@H]3[C@@]4(C)Cc5c([nH]c6ccccc56)C(C)(C)[C@@H]4CC[C@@]3(C)[C@]1(C)CC2
inactive: [1] 101% | [2] 88.8% | [3] 92.9% | [4] 90.9% | [5] 91.8% | [6] 77.8% | [7] 102% | [8] 93.2% | [9] 97.4% | [10] 102% | [11] 95.5% | [12] 94% | [13] 93.6% | [14] 90.3% | [15] 90.4% | [16] 94.8% | [17] 86.8% | [18] 91.6% | [19] 93.7%
